The panel holds about 83,000 compounds, 20% with a hit somewhere; the sample as a whole holds those more often.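 Step 1: grow cells in 96-well plates. Step 2: add test compound at a single concentration. Step 3: incubate 48 h. Step 4: record percent growth.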 Unmarked numbers belong to inactive results. Calls of active or inactive are those of the source.
Tested on: SN12C renal
Test: NCI-60 one-dose screen, 48 h (100 = growth as untreated, 0 = no growth, -100 = all killed)
Details: 10 µM unless noted
Experimental: Growth inhibition of the SN12C human tumor cell line is measured as a screen for anti-cancer activity. Cells are grown in 96 well plates and exposed to the test compound for 48 hours. Compounds are tested at a single concentration, which is 10^-5 M for most compounds. The reported endpoint is percent growth (GI% or GIPRCNT), where numbers from 0 - 100% represent growth inhibition, and numbers from -100% - 0 represent cell death. For example, a value of 40 represents 60% growth inhibition. A value of 0 means no net growth occurred over the course of the experiment. A value of -40 indicates 40% of cells at the beginning of the experiment died by the end of the experiment. A value of -100 means all cells are dead at the end of the experiment.
NCI-60 Human Tumor Cell Lines Screen was performed using the standard one-dose NCI protocol, which is described in more detail at https://dtp.cancer.gov/discovery_development/nci-60/default.htm.
Compounds with GIPRCNT values below 10 were considered active. Activity score was based on GIPRCNT using the following formula: […]
Score is 0 for GIPRCNT values of 100 or above, 50 for GIPRCNT values of 0, and 100 for GIPRCNT values of -100.

SMILES	growth
O=C1c2cccnc2C(=O)c2c1c(C(=O)OCCCN1CCCCC1)c1ccccn21	-57.6% (active)
O=C(Nc1cccnc1Nc1ccc(Cl)cc1)c1cn(Cc2ccc(F)cc2)nn1	95.9%
N=c1c2c(=N)n3c(nc2nc2n1-c1ccccc1Sc1ccccc1-2)sc1cc(Cl)ccc13	25%
O=C(N/N=C/c1ccc(Cl)cc1Cl)c1ccc2nc(-c3ccc(Cl)cc3)[nH]c2c1	-36.9% (active)
CCCCCCCCn1ccc2cc(NC(=O)Cn3cc(CN4CCN(CC)CC4)nn3)ccc21	64.1%
O=P(O)(O)OCC1OC(n2cnc3c(NCc4ccccc4)ncnc32)C(O)C1O (stereo not given)	19.7%
CCc1cccc(Sc2cc(C(=O)N3Cc4ccc(OCCN(C)C)cc4C3)ccc2O)c1	63.9%
O[C@@H](c1cc(C(F)(F)F)nc2c(C(F)(F)F)cccc12)[C@H]1CCCCN1	63.8%
CCOC(=O)Nc1nc2ccc(SCC(C)C)cc2s1	44.4%
Cc1cccc(N2CCN(C(=S)c3ccc4c(c3)OCO4)CC2)c1	40%
O=C(O)CCCn1c(SCc2c(Cl)cccc2Cl)nc2ccsc2c1=O	53.3%
Clc1ccc(-c2cn3ccsc3n2)c(Cl)c1Cl	77.9%
O=C1NC(=C(Cl)Cl)/C(=N/S(=O)(=O)N2CCCCC2)N1	23.5%
COc1cc(-c2cc(-c3ccc(Nc4ncnc5cc(Cl)ccc45)cc3)nc(N3CCN(C)CC3)n2)cc(OC)c1OC	88.6%
COc1cc(/C=C2\CN(S(=O)(=O)c3ccc(C)cc3)C/C(=C\c3cc(CN4CCCCC4)c(O)c(OC)c3)C2=O)cc(CN2CCCCC2)c1O	-76.5% (active)
COc1cc(N2C(=O)[C@H](c3ccccc3)C2c2ccc(SC)cc2)cc(OC)c1OC (stereo not given in full)	24.3%
COc1ccc(/C=C/C(=O)c2cc3c(N)c(C(=O)Nc4ccc(OC)cc4)sc3nc2C)cc1	31.6%
Cc1cc2nc3c4ccccc4n(CCN(C)C)c3nc2cc1C	16.9%
COc1ccc(/C=C/C(=O)c2ccc(Nc3nc(Nc4ccc(F)cc4)nc(Nc4ccc(Cl)cc4)n3)cc2)cc1	112%
COc1ccc2c(c1)c(-c1nonc1-c1cn(C)c3ccc(OC)cc13)cn2C	43.8%

SMILES	growth
N#Cc1c(-c2ccccc2)nc2c(c(-c3ccccc3)nn2-c2ccccc2)c1-c1ccc(N2CCOCC2)cc1	93.4%
CC(C)CSc1oc(-c2ccccc2)nc1S(=O)(=O)c1ccccc1	95%
CCCNc1nc2ccccc2c2c(=O)c3cccc(Cl)c3sc12	105%
O=C1/C(=C/c2ccc(C(F)(F)F)cc2)COc2ccc(O)c(O)c21	-58.6% (active)
COc1ccc2c(O)c(/C=C3\N=Nc4ccccc43)oc2c1C[C@H]1CCNC[C@H]1F	45.2%
N#Cc1c(-c2ccccc2)cc(-c2ccccc2)n(CCCC(=O)NO)c1=O	25.8%
C(/C=C/c1ccccc1)=Nc1ccc(CCc2ccc(N=C/C=C/c3ccccc3)cc2)cc1	92.7%
NC(CSC(c1ccccc1)(c1ccccc1)c1ccc2c(c1)OCO2)C(=O)O (stereo not given)	36.7%
CC/C=C\C/C=C/C=C1/C(=O)C=C[C@@H]1C/C=C\CCCC(=O)OC	-8.45% (active)
O=C1C(Cl)=C(NCCN2CCOCC2)C(=O)c2ncccc21	-69.2% (active)
Cc1ccc(/C=C2\CN(C(=O)C(Cl)Cl)C/C(=C\c3ccc(C)cc3)C2=O)cc1	-51.3% (active)
N#Cc1c(-c2cccc([N+](=O)[O-])c2)cc(-c2ccc(Nc3nc(Nc4ccc(F)cc4)nc(Nc4ccc(F)cc4)n3)cc2)nc1N	137%
O=C(c1ccc(F)c(Cl)c1)N1c2ccccc2Sc2ccccc21	99.2%
O=c1[nH]c(-c2ccc(Cl)cc2)cn1-c1ccc(-n2cc(-c3ccc(Cl)cc3)[nH]c2=O)cc1	92%
COc1cc(Nc2c3ccc(Cl)cc3nc3ccc(OC)cc23)c2ncccc2c1	52.5%
CCCCn1sc(=O)n(Cc2ccc(CNC(=O)OCc3ccc4c(Cl)cc(Cl)c(O)c4n3)cc2)c1=O	57.6%
C=CC(=O)NCCOc1cccc(Nc2cc(NCCCNC(=O)C3CCC3)c(Br)cn2)c1	3.07% (active)
COc1cccc(Nc2ccnc3[nH]c4ccc([N+](=O)[O-])cc4c23)c1	65.2%
COc1cc2c(c(OC)c1OC)C(=O)CC(c1cccc(NC(=O)c3ccccc3Br)c1)O2 (stereo not given)	91.5%
O=C(/C=C/c1ccc(Br)cc1)c1ccc(-n2cc(CN3CCN(c4cc5c(cc4F)c(=O)c(C(=O)O)cn5C4CC4)CC3)nn2)cc1	44.9%

Reference: PubChem BioAssay (NCI)
